Experimental data from PubChem BioAssay (NCATS).
Results filed as inconclusive are left out. Calls of active or inactive are those of the source. Calls come from the whole dose curve; as a rule, active = well fitted inhibition curve with a large enough effect; inconclusive = small, poorly fitted or top-dose-only effect; inactive = flat fitted curve, though single readings scatter.

Tests used:
Assay in all cases: qHTS profiling for inhibitors of Plasmodium falciparum proliferation (AID 504749); note: nearly all actives have a fitted effect of over 60% in size
Conditions in all cases: P. falciparum in erythrocytes, SYBR Green DNA, 72 h; series mostly up to 28.7 µM
CP315 = system: CP315
Procedure, shortened: (§1)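 P. falciparum-infected erythrocytes (0.3% parasitemia, 2.5% hematocrit final) were exposed to compounds for 72 h at 37 C in 5% CO2, then lysed with SYBR Green buffer overnight at room temperature; parasite DNA fluorescence was normalized to artemisinin and DMSO controls.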

CP325 = system: CP325
Procedure, shortened: as §1

CP329 = system: CP329
Procedure, shortened: as §1

CP335 = system: CP335
Procedure, shortened: as §1

DFO2036 = system: DFO2036
Procedure, shortened: as §1

DIV14 = system: DIV14
Procedure, shortened: as §1

DIV17 = system: DIV17
Procedure, shortened: as §1

DIV30 = system: DIV30
Procedure, shortened: as §1

Dd2 = system: Dd2
Procedure, shortened: as §1

ECU = system: ECU
Procedure, shortened: as §1

FAB9 = system: FAB9
Procedure, shortened: as §1

GB4 = system: GB4
Procedure, shortened: as §1

HB3 = system: HB3
Procedure, shortened: as §1

ICS = system: ICS
Procedure, shortened: as §1

JCK = system: JCK
Procedure, shortened: as §1

N140 = system: N140
Procedure, shortened: as §1

P93_24 = system: P93_24
Procedure, shortened: as §1

P94_40 = system: P94_40
Procedure, shortened: as §1

PAD = system: PAD
Procedure, shortened: as §1

PC15 = system: PC15
Procedure, shortened: as §1

Measured: Potency

CCCCOC(=O)c1ccc(N)cc1
inactive: all assays above

O=S1(=O)OC(c2ccc(O)cc2)(c2ccc(O)cc2)c2ccccc21
inactive: all assays above

O[C@@H]1CO[C@H]2[C@@H]1OC[C@@H]2O
inactive: all assays above

CCCOC(=O)c1ccc(N)cc1
inactive: all assays above

Cc1c(C)c2c(c(C)c1OC(=O)c1cccnc1)CC[C@@](C)(CCC[C@H](C)CCC[C@H](C)CCCC(C)C)O2
inactive: all assays above

CC(=O)Nc1ccccc1
inactive: all assays above

CN/C(=C\[N+](=O)[O-])NCCSCc1csc(CN(C)C)n1
inactive: all assays above

Cc1c(I)c(=O)n(-c2ccccc2)n1C
inactive: all assays above

CN1C(C)(C)CCCC1(C)C
inactive: all assays above

O=C(O)Cc1ccc(CCNS(=O)(=O)c2ccc(Cl)cc2)cc1
inactive: all assays above

CC(C)=CCC/C(C)=C/CO
inactive: all assays above

Cc1ccsc1C(=CCCN1CCC[C@@H](C(=O)O)C1)c1sccc1C
inactive: all assays above

OCc1ccc(Cl)cc1Cl
inactive: all assays above

NS(=O)(=O)c1cc(-c2nn[nH]n2)c(NCc2cccs2)cc1Cl
inactive: all assays above

COc1ccc(C(=O)N2CCN(CC(=O)N3CCOCC3)CC2)cc1
inactive: all assays above

NNC(=O)CP(=O)(c1ccccc1)c1ccccc1
inactive: all assays above

Cc1c(N(C)C)c(=O)n(-c2ccccc2)n1C
inactive: all assays above

C[C@@H]1CCC[C@H](C)N1
inactive: all assays above

CC1CC(OC(=O)c2ccccc2O)CC(C)(C)C1 (stereo not drawn)
inactive: all assays above

CC[N+](CC)(CC(=O)Nc1c(C)cccc1C)Cc1ccccc1
not listed: DIV14 | DIV17
inactive: all other assays above

CN1CCCN=C1COC(=O)C(O)(c1ccccc1)C1CCCCC1 (stereo not drawn)
not listed: DIV14 | GB4
inactive: all other assays above

Cc1ncc(CO)c(CN)c1O
not listed: P93_24 | PAD
inactive: all other assays above

COC(=O)c1cccnc1
not listed: P93_24
inactive: all other assays above

O=C(O)c1ccc[n+]([O-])c1
not listed: DIV14
inactive: all other assays above

Cc1c(NC(C)C)c(=O)n(-c2ccccc2)n1C
not listed: ECU | ICS
inactive: all other assays above

Cc1cc(NC(=O)C2=C(O)c3ccccc3S(=O)(=O)N2C)no1
not listed: DIV17
inactive: all other assays above

CNc1c2c(nn1C)CCCC2
not listed: DIV14
inactive: all other assays above
